Source: PubChem BioAssay

Test: changes in parasitized red cell lysis, either direction – P. falciparum Indochina, OD700, 3 h, PSAC antagonist project, primary screen (AID 1156)
Details: P. falciparum-infected erythrocytes, osmotic lysis, higher = more signal, called active from +8 up or from −8 down

z-score, inactive:
O=C1OCC=C[C@H]2OC34C=CCN(Cn5nnc6ccccc65)C(=O)[C@H]3N(CCCO)C(=O)[C@@H]4[C@@H]12 (stereo not given in full) 1.24, C[C@@H]1ON(c2ccc(C(=O)OC(C)(C)C)cc2)[C@H](c2ccc(O)cc2)[C@H]1C(=O)N1C(=O)OC[C@H]1Cc1ccccc1 -0.348, COCCOC(=O)N1C(=O)[C@@]2(c3cc(C#CC4=CCCCC4)ccc31)[C@H](C(N)=O)[C@H]1C(=O)O[C@H](c3ccccc3)[C@H](c3ccccc3)N1[C@@H]2c1ccccc1OCCO 0.629, COC(=O)[C@@]1(Cc2ccc(OC)cc2)[C@@H]2C(=CC(=O)[C@H]2CC(=O)C(=O)N(C)C)CN1C(=O)c1ccccc1 0.481, C=CC1c2cc(O)c(OC)cc2CCN1Cc1cc2c(cc1Br)OCO2 (stereo not given) 1.57, C=CCC(OC(C)=O)[C@@H]1[C@@H](N(Cc2cc3ccccc3o2)C(=O)c2ccc(C)cc2)c2cc(OCCCO)ccc2N1C(=O)Cc1ccc(OC)cc1 (stereo not given in full) -0.528, COc1cc(OC)c(C(O)C2C=CC3C(=O)N(c4ccccc4)C(=O)C3N2Nc2ccccc2)cc1Br (stereo not given) 0.508, Cc1ccc(S[C@]2(C(=O)NCC(F)(F)F)CC(=O)N(Cc3ccccc3)[C@@H]2c2ccc(CO)cc2I)cc1 0.173, COC(=O)c1ccc([C@H](NC(=O)c2ccco2)[C@]2(C)C[C@H]2C2CCCCC2)cc1 1.33, NC(N)=NCCCn1cc(CNC(=O)[C@@H](N)Cc2ccccc2)nn1 -0.561
